{
  "source": "PubChem BioAssay AID1159580",
  "about": "(chemical genetic matrix, 2015)",
  "assay": "chemical genetic growth profiling, strain panel (AID 1159580);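 further: tested at 20 µM; growth read once vehicle control cultures reached saturation at 30 °C; 1 = growth at the plate median or of vehicle wells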",
  "settings": "S. cerevisiae deletion strains, growth OD",
  "note": "Values joined by “and” are separate entries in the source; they are usually repeats but may differ in a detail not shown here. Equal entries are not always repeated. The whole screen tested about 5,500 compounds, of which about 2,000 (36%) were called active. Not shown: some 18% with an inconclusive outcome. No stated cut-off is given here; in the data, active means normalized growth mostly below about 0.91 (no sharp cut-off); inconclusive means no clear call, values can overlap the other calls; inactive means mostly above about 0.92. Some of the results follow.",
  "data": [
    {"smiles": "O=C(OC[C@H]1O[C@H](OC(=O)c2cc(O)c(O)c(OC(=O)c3cc(O)c(O)c(O)c3)c2)[C@H](OC(=O)c2cc(O)c(O)c(OC(=O)c3cc(O)c(O)c(O)c3)c2)[C@@H](OC(=O)c2cc(O)c(O)c(OC(=O)c3cc(O)c(O)c(O)c3)c2)[C@@H]1OC(=O)c1cc(O)c(O)c(OC(=O)c2cc(O)c(O)c(O)c2)c1)c1cc(O)c(O)c(OC(=O)c2cc(O)c(O)c(O)c2)c1", "values": [
      {"measurement": "normalized growth", "setting": "locus YAL013W, strain DEP1, stronger effect = lower value", "result": "0.088 (active)"},
      {"measurement": "normalized growth", "setting": "locus YAL021C, strain ccr4, stronger effect = lower value", "result": "0.273 (active)"},
      {"measurement": "normalized growth", "setting": "locus YAL026C, strain drs2, stronger effect = lower value", "result": "0.572 (active)"},
      {"measurement": "normalized growth", "setting": "locus YAL030W, strain snc1, stronger effect = lower value", "result": "0.889 (active)"},
      {"measurement": "normalized growth", "setting": "locus YBL061C, strain skt5, stronger effect = lower value", "result": "0.68 (active)"},
      {"measurement": "normalized growth", "setting": "locus YBR009C, strain hhf1, stronger effect = lower value", "result": "0.788 (active)"},
      {"measurement": "normalized growth", "setting": "locus YBR021W, strain FUR4, stronger effect = lower value", "result": "0.148 (active)"},
      {"measurement": "normalized growth", "setting": "locus YBR023C, strain chs3, stronger effect = lower value", "result": "0.537 (active)"},
      {"measurement": "normalized growth", "setting": "locus YBR171W, strain sec66, stronger effect = lower value", "result": "0.931 (inactive)"},
      {"measurement": "normalized growth", "setting": "locus YBR229C, strain ROT2, stronger effect = lower value", "result": "0.0601 (active)"},
      {"measurement": "normalized growth", "setting": "locus YBR231C, strain swc5, stronger effect = lower value", "result": "0.581 (active)"},
      {"measurement": "normalized growth", "setting": "locus YBR279W, strain paf1, stronger effect = lower value", "result": "0.686 (active)"},
      {"measurement": "normalized growth", "setting": "locus YCL011C, strain gbp2, stronger effect = lower value", "result": "0.782 (active)"},
      {"measurement": "normalized growth", "setting": "locus YCL016C, strain dcc1, stronger effect = lower value", "result": "0.735 (active)"},
      {"measurement": "normalized growth", "setting": "locus YCL029C, strain bik1, stronger effect = lower value", "result": "0.0912 (active)"},
      {"measurement": "normalized growth", "setting": "locus YCL061C, strain MRC1, stronger effect = lower value", "result": "0.759 (active)"},
      {"measurement": "normalized growth", "setting": "locus YCL069W, strain vba3, stronger effect = lower value", "result": "0.8 (active)"},
      {"measurement": "normalized growth", "setting": "locus YCR088W, strain abp1, stronger effect = lower value", "result": "0.834 (active)"},
      {"measurement": "normalized growth", "setting": "locus YDL005C, strain med2, stronger effect = lower value", "result": "1.02 (inactive)"},
      {"measurement": "normalized growth", "setting": "locus YDL035C, strain GPR1, stronger effect = lower value", "result": "0.0826 (active)"},
      {"measurement": "normalized growth", "setting": "locus YDL040C, strain nat1, stronger effect = lower value", "result": "0.824 (active)"},
      {"measurement": "normalized growth", "setting": "locus YDL074C, strain BRE1, stronger effect = lower value", "result": "0.148 (active)"},
      {"measurement": "normalized growth", "setting": "locus YDL101C, strain DUN1, stronger effect = lower value", "result": "0.0829 (active)"},
      {"measurement": "normalized growth", "setting": "locus YDL134C, strain PPH21, stronger effect = lower value", "result": "0.0788 (active)"},
      {"measurement": "normalized growth", "setting": "locus YDL185W, strain tfp1, stronger effect = lower value", "result": "0.0903 (active)"},
      {"measurement": "normalized growth", "setting": "locus YDL192W, strain arf1, stronger effect = lower value", "result": "0.0892 (active)"},
      {"measurement": "normalized growth", "setting": "locus YDR001C, strain nth1, stronger effect = lower value", "result": "0.998 (inactive)"},
      {"measurement": "normalized growth", "setting": "locus YDR069C, strain doa4, stronger effect = lower value", "result": "0.524 (active)"},
      {"measurement": "normalized growth", "setting": "locus YDR101C, strain arx1, stronger effect = lower value", "result": "0.0922 (active)"},
      {"measurement": "normalized growth", "setting": "locus YDR137W, strain rgp1, stronger effect = lower value", "result": "0.327 (active)"},
      {"measurement": "normalized growth", "setting": "locus YDR150W, strain NUM1, stronger effect = lower value", "result": "0.0891 (active)"},
      {"measurement": "normalized growth", "setting": "locus YDR159W, strain sac3, stronger effect = lower value", "result": "0.66 (active)"},
      {"measurement": "normalized growth", "setting": "locus YDR162C, strain NBP2, stronger effect = lower value", "result": "0.079 (active)"},
      {"measurement": "normalized growth", "setting": "locus YDR195W, strain ref2", "result": "0.839 (active)"},
      {"measurement": "normalized growth", "setting": "locus YDR297W, strain sur2, stronger effect = lower value", "result": "0.823 (active)"},
      {"measurement": "normalized growth", "setting": "locus YDR318W, strain mcm21, stronger effect = lower value", "result": "0.0987 (active)"},
      {"measurement": "normalized growth", "setting": "locus YDR334W, strain swr1, stronger effect = lower value", "result": "0.632 (active)"},
      {"measurement": "normalized growth", "setting": "locus YDR335W, strain msn5, stronger effect = lower value", "result": "0.747 (active)"},
      {"measurement": "normalized growth", "setting": "locus YDR388W, stronger effect = lower value", "result": "0.0902 (active)"},
      {"measurement": "normalized growth", "setting": "locus YDR392W, strain spt3, stronger effect = lower value", "result": "0.742 (inactive)"},
      {"measurement": "normalized growth", "setting": "locus YDR502C, strain sam2, stronger effect = lower value", "result": "0.101 (active)"},
      {"measurement": "normalized growth", "setting": "locus YEL003W, strain gim4, stronger effect = lower value", "result": "0.748 (active)"},
      {"measurement": "normalized growth", "setting": "locus YEL037C, strain rad23, stronger effect = lower value", "result": "0.771 (active)"},
      {"measurement": "normalized growth", "setting": "locus YEL061C, strain CIN8 (second series), stronger effect = lower value", "result": "0.926 (inactive)"},
      {"measurement": "normalized growth", "setting": "locus YEL061C, strain CIN8, stronger effect = lower value", "result": "0.0806 (active)"},
      {"measurement": "normalized growth", "setting": "locus YER015W, strain faa2, stronger effect = lower value", "result": "0.531 (active)"},
      {"measurement": "normalized growth", "setting": "locus YER016W, strain bim1, stronger effect = lower value", "result": "0.8 (active)"},
      {"measurement": "normalized growth", "setting": "locus YER110C, stronger effect = lower value", "result": "0.111 (active)"},
      {"measurement": "normalized growth", "setting": "locus YER111C, strain swi4, stronger effect = lower value", "result": "0.404 (active)"},
      {"measurement": "normalized growth", "setting": "locus YER155C, strain BEM2 (second series), stronger effect = lower value", "result": "0.99 (inactive)"},
      {"measurement": "normalized growth", "setting": "locus YER155C, strain BEM2, stronger effect = lower value", "result": "0.112 (active)"},
      {"measurement": "normalized growth", "setting": "locus YER167W, strain BCK2, stronger effect = lower value", "result": "0.0894 (active)"},
      {"measurement": "normalized growth", "setting": "locus YFR010W, strain ubp6, stronger effect = lower value", "result": "0.701 (active)"},
      {"measurement": "normalized growth", "setting": "locus YGL078C, strain dbp3, stronger effect = lower value", "result": "0.0891 (active)"},
      {"measurement": "normalized growth", "setting": "locus YGL086W, strain mad1, stronger effect = lower value", "result": "0.0871 (active)"},
      {"measurement": "normalized growth", "setting": "locus YGL167C, strain pmr1, stronger effect = lower value", "result": "0.724 (active)"},
      {"measurement": "normalized growth", "setting": "locus YGL173C, strain kem1, stronger effect = lower value", "result": "0.54 (active)"},
      {"measurement": "normalized growth", "setting": "locus YGL227W, strain vid30, stronger effect = lower value", "result": "1 (inactive)"},
      {"measurement": "normalized growth", "setting": "locus YGL240W, strain doc1, stronger effect = lower value", "result": "0.979 (inactive)"},
      {"measurement": "normalized growth", "setting": "locus YGL248W, strain PDE1, stronger effect = lower value", "result": "0.0713 (active)"},
      {"measurement": "normalized growth", "setting": "locus YGL253W, strain hxk2, stronger effect = lower value", "result": "0.796 (active)"},
      {"measurement": "normalized growth", "setting": "locus YGR078C, strain PAC10, stronger effect = lower value", "result": "0.084 (active)"},
      {"measurement": "normalized growth", "setting": "locus YGR135W, strain pre9, stronger effect = lower value", "result": "0.0994 (active)"},
      {"measurement": "normalized growth", "setting": "locus YGR229C, strain SMI1, stronger effect = lower value", "result": "0.102 (active)"},
      {"measurement": "normalized growth", "setting": "locus YGR252W, strain gcn5, stronger effect = lower value", "result": "0.231 (active)"},
      {"measurement": "normalized growth", "setting": "locus YHR013C, strain ard1, stronger effect = lower value", "result": "0.597 (active)"},
      {"measurement": "normalized growth", "setting": "locus YHR027C, strain rpn1, stronger effect = lower value", "result": "0.455 (active)"},
      {"measurement": "normalized growth", "setting": "locus YHR030C, strain SLT2, stronger effect = lower value", "result": "0.0838 (active) and 1.05 (inactive)"},
      {"measurement": "normalized growth", "setting": "locus YHR079C, strain IRE1 (second series), stronger effect = lower value", "result": "0.0958 (active)"},
      {"measurement": "normalized growth", "setting": "locus YHR079C, strain IRE1, stronger effect = lower value", "result": "1.05 (inactive)"},
      {"measurement": "normalized growth", "setting": "locus YHR094C, strain hxt1, stronger effect = lower value", "result": "0.0909 (active)"},
      {"measurement": "normalized growth", "setting": "locus YHR129C, strain ARP1, stronger effect = lower value", "result": "0.105 (active)"},
      {"measurement": "normalized growth", "setting": "locus YHR142W, strain chs7, stronger effect = lower value", "result": "0.535 (active)"},
      {"measurement": "normalized growth", "setting": "locus YHR200W, strain rpn10, stronger effect = lower value", "result": "0.0922 (active)"},
      {"measurement": "normalized growth", "setting": "locus YIL066C, strain RNR3, stronger effect = lower value", "result": "0.0729 (active)"},
      {"measurement": "normalized growth", "setting": "locus YIL073C, strain SPO22, stronger effect = lower value", "result": "0.167 (active)"},
      {"measurement": "normalized growth", "setting": "locus YIL125W, strain kgd1, stronger effect = lower value", "result": "0.0846 (active)"},
      {"measurement": "normalized growth", "setting": "locus YIR030C, strain dcg1, stronger effect = lower value", "result": "0.0869 (active)"},
      {"measurement": "normalized growth", "setting": "locus YJL092W, strain hpr5, stronger effect = lower value", "result": "0.866 (active)"},
      {"measurement": "normalized growth", "setting": "locus YJL095W, strain BCK1 (second series), stronger effect = lower value", "result": "0.789 (active)"},
      {"measurement": "normalized growth", "setting": "locus YJL095W, strain BCK1, stronger effect = lower value", "result": "0.0975 (active) and 1.03 (inactive)"},
      {"measurement": "normalized growth", "setting": "locus YJL115W, strain asf1, stronger effect = lower value", "result": "0.979 (inactive)"},
      {"measurement": "normalized growth", "setting": "locus YJL129C, strain trk1, stronger effect = lower value", "result": "0.872 (inactive)"},
      {"measurement": "normalized growth", "setting": "locus YJL134W, strain LCB3, stronger effect = lower value", "result": "0.0741 (active)"},
      {"measurement": "normalized growth", "setting": "locus YJL154C, strain vps35, stronger effect = lower value", "result": "0.965 (inactive)"},
      {"measurement": "normalized growth", "setting": "locus YJL164C, strain tpk1, stronger effect = lower value", "result": "0.781 (active)"},
      {"measurement": "normalized growth", "setting": "locus YJL166W, strain qcr8, stronger effect = lower value", "result": "0.839 (active)"},
      {"measurement": "normalized growth", "setting": "locus YJL168C, strain set2, stronger effect = lower value", "result": "0.087 (active)"},
      {"measurement": "normalized growth", "setting": "locus YJL187C, strain SWE1 (second series), stronger effect = lower value", "result": "0.0725 (active)"},
      {"measurement": "normalized growth", "setting": "locus YJR043C, strain POL32, stronger effect = lower value", "result": "0.101 (active)"},
      {"measurement": "normalized growth", "setting": "locus YJR066W, strain TOR1, stronger effect = lower value", "result": "0.967 (inactive)"}
    ]}
  ]
}
